From PMC4336329 (PLoS ONE, 2015)
Among all 310,000 compounds or so, about 14,000 (4.5%) showed an effect of 50% or more. The effect is printed as a negative number. Only a selection was taken, and strong results are over-represented in it overall.

These compounds were tested against human ether-à-go-go-related gene (hERG) potassium channel (human, UniProt Q12809) (assay: primary screen, population patch clamp on CHO cells stably expressing hERG; higher = less effect of the substance).
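Further: peak tail current of the secondary pulse compared with the same well before compound.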

human ether-à-go-go-related gene (hERG) potassium channel, sequence (Q12809 whole entry, looked up): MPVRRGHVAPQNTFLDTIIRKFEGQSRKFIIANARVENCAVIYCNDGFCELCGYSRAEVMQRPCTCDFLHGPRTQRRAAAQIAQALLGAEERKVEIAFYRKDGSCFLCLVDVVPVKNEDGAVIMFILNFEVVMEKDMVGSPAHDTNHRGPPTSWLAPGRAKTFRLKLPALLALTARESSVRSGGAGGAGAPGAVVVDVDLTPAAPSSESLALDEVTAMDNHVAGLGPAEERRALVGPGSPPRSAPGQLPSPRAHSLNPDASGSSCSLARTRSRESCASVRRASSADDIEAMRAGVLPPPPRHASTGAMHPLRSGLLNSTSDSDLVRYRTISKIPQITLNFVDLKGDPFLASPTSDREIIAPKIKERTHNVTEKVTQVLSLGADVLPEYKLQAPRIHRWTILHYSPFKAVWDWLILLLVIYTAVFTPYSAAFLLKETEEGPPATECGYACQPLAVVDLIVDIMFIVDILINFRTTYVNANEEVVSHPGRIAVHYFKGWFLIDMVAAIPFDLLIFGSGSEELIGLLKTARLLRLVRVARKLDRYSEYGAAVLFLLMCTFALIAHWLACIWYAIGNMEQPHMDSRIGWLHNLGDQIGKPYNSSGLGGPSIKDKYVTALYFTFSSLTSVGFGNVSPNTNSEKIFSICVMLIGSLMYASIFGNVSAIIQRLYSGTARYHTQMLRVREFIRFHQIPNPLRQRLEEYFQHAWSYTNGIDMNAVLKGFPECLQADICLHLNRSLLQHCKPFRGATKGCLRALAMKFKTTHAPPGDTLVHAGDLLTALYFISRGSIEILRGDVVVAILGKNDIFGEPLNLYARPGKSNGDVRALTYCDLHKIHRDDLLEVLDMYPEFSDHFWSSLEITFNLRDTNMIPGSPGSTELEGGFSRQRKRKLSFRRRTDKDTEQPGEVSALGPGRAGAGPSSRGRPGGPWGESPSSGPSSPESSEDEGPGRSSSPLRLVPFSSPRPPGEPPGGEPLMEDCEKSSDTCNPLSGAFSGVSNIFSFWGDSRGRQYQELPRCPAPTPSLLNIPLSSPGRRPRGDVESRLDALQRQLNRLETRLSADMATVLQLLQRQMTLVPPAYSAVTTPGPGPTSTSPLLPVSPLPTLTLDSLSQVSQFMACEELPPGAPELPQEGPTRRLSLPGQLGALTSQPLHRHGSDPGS

Point of comparison: `N#Cc1ccc(-c2ccc(F)cc2)nc1SCC(=O)Nc1sc2c(c1C#N)CCC2`, “hERG current change (%, negative = inhibition) at 10uM” value 4.57%. Against it:
- O=C(Nc1ccc(Cl)c(Cl)c1)Nc1ccccn1 — lower, 2.95%
- Cc1ccc(/C=C2\SC(=S)N(CCCC(=O)Nc3nccs3)C2=O)cc1 — higher, 15.7%
- O=C(COC(=O)CCCN1C(=O)c2cccc3cccc(c23)C1=O)Nc1ccc(Cl)cc1 — lower, 3.07%
- O=C(NC1CC1)C1CCN(C2CCN(C(=O)Cc3ccc(F)cc3)CC2)CC1 — lower, -2.99%
- O=C(NC1CC1)C1CCN(C2CCN(C(=O)c3c(F)cccc3Cl)CC2)CC1 — higher, 13.3%
- O=C(NC1CC1)C1CCN(C2CCN(C(=O)/C=C/c3cccc(F)c3F)CC2)CC1 — lower, -22.1%
- Cc1ccc2oc(C(=O)N3CCC(N4CCSCC4)CC3)c(C)c2c1 — lower, -30.6%
- CC(C)(C)c1ccc(C(=O)N2CCC(C(=O)NC3CCCCCC3)CC2)cc1 — lower, -40%
- CCOc1ccccc1CN1CCC(N2CCC(C(=O)NC3CC3)CC2)CC1 — lower, 1.53%
- CC(C)(C)c1ccc(C(=O)N2CCC(C(=O)NC3CC3)CC2)cc1 — lower, -2.74%
- Cc1ccc2c(C)c(C(=O)N3CCC(N4CCC(C(=O)NC5CC5)CC4)CC3)oc2c1 — lower, -59.1%
- O=C(NC1CC1)C1CCN(C2CCN(Cc3ccccc3C(F)(F)F)CC2)CC1 — lower, -53.1%
- O=C(NC1CC1)C1CCN(C2CCN(C(=O)/C=C/c3ccc(F)cc3)CC2)CC1 — lower, -62.9%
- O=C(NC1CC1)C1CCN(C2CCN(C(=O)c3ccc(C(F)(F)F)cc3)CC2)CC1 — lower, -56.4%
- FC(F)(F)c1ccccc1CN1CCN(C2CCCCCC2)CC1.O=C(O)C(=O)O — lower, -49.3%
- O=C(NCCCCCCNC(=O)OCCO)OCCO — higher, 28.4%
- NNC(=O)CNS(=O)(=O)c1ccc([N+](=O)[O-])cc1 — higher, 17.4%
- COc1ccccc1N(C)S(=O)(=O)c1ccc(C(=O)NCC2CCCCC2)cc1 — lower, -3.05%
- CC(C)Cn1c(N)c(C(=O)COC(=O)CC23CC4CC(CC(C4)C2)C3)c(=O)n(C)c1=O — lower, -16.2%
- CCCc1cc(=O)c2c(O)cccc2o1 — higher, 5.41%
- CC1CC1C(=O)OCC(=O)Nc1ccc2[nH]c(=O)[nH]c2c1 (centres unmarked) — lower, 2.94%
- COCCN1CCN(C(=O)c2ccc3oc(CCc4ccccc4)nc3c2)CC1 — lower, -30.1%
- COc1ccccc1N(CC(=O)N1CCN(c2ccccc2)CC1)S(=O)(=O)c1ccc(C)cc1 — higher, 17.5%
- Cc1nc(NCCc2ccc(S(N)(=O)=O)cc2)c2c(C)c(C)sc2n1 — lower, 4.01%
- CC1(C)CC(=O)c2cc(OCC(=O)NCCCN3CCN(c4ccc(F)cc4)CC3)ccc2O1 — lower, -72.9%
- CCN1CCN(CCCNC(=O)CCc2nc(-c3ccc(OC)cc3)no2)CC1 — lower, -2.35%
- O=C(CCc1nc(-c2ccccc2F)no1)NCCN1CCc2ccccc2C1 — lower, -50.4%
- COc1ccc(-c2noc(CCC(=O)NCCCN3CCN(c4ccc(F)cc4)CC3)n2)cc1 — lower, -67.4%
- O=C(CCc1nc(-c2ccccc2F)no1)NCCN1CCN(Cc2ccccc2)CC1 — lower, -43.2%
- COc1ccc(N2CCN(C(=O)CCc3nc(-c4ccc(C)cc4)no3)CC2)cc1 — lower, -14.1%
- O=C(CCc1nc(-c2ccccc2F)no1)NCCN1CCOCC1 — higher, 6.22%
- CC1(C)CC(=O)c2cc(OCC(=O)NCCN3CCOCC3)ccc2O1 — higher, 22.7%
- COc1ccc(-c2noc(CCC(=O)NCCc3ccccc3)n2)cc1 — higher, 20.9%
- COc1ccc(-c2noc(CCC(=O)NCCCN3CCC(C)CC3)n2)cc1 — lower, -5.81%
- COc1ccc(-c2noc(CCC(=O)NCCCN3CCC(Cc4ccccc4)CC3)n2)cc1 — lower, -80.7%
- CC1(C)CC(=O)c2cc(OCC(=O)NCCCN3CCN(c4ccccc4F)CC3)ccc2O1 — lower, -47.4%
- Cc1cc(NC(=O)C(C)SCC(=O)Nc2ccccc2N2CCCC2)no1 (centres unmarked) — higher, 15.1%
- CCNC(=S)N/N=C/c1cccs1 — higher, 6.26%
- O=C(CCCCCN1C(=O)CCC1=O)Nc1ccc2c(c1)OCCO2 — higher, 8.47%
- CC(=O)Nc1ccc(-c2csc(NNC(=O)c3ccccc3)n2)cc1 — higher, 24.7%
- Cc1ccc(-c2nc(C(F)(F)F)cc(=O)[nH]2)cc1 — higher, 12.7%
- N#CCCn1ncn(-c2ccccc2)c1=S — lower, 1.22%
- Cc1ccccc1CC(=O)Nc1ccc2c(c1)CCC2 — higher, 18.3%
- COc1ccc(-c2noc(CCC(=O)NCCCN3CCN(c4ccccc4F)CC3)n2)cc1 — lower, -61%
- COCCCNC(=O)CCc1nc(-c2ccccc2)no1 — higher, 9.36%
- COc1ccc(-c2noc(CCC(=O)NCCN(C)Cc3ccccc3)n2)cc1 — lower, -30.5%
- Cc1ccc(-c2noc(CCC(=O)NCCCN3CCN(c4cccc(Cl)c4)CC3)n2)cc1 — lower, 2.45%
- Cc1ccc(-c2noc(CCC(=O)NCCN3CCOCC3)n2)cc1 — higher, 4.65%
- Cc1ccc(-c2noc(CCC(=O)NCCCN3CCN(c4ccc(F)cc4)CC3)n2)cc1 — lower, -66.8%
- COc1ccc(C(=O)/C=C/c2cccs2)c(OC(=O)c2cccc([N+](=O)[O-])c2)c1 — higher, 5.34%
- CCC(C)C(NC(=O)OCc1ccccc1)C(=O)NCC(c1ccccc1)N(C)C (centres unmarked) — lower, -7.1%
- CC1CN(S(=O)(=O)c2ccc(F)cc2)CN1C(=O)N1CCOCC1 (centres unmarked) — higher, 17.6%
- CC(C)CCN1CCN(Cc2nc3c(s2)CCCC3)CC1CCO (centres unmarked) — lower, -28.2%
- Cc1ccc(CN2CCN(Cc3nc4c(s3)CCCC4)CC2CCO)cc1 (centres unmarked) — lower, -55.3%
- OCCC1CN(Cc2nc3c(s2)CCCC3)CCN1Cc1ccccc1 (centres unmarked) — lower, -22.5%
- OCCC1CN(Cc2nc3c(s2)CCCC3)CCN1CCc1ccccc1 (centres unmarked) — lower, -61.4%
- OCCC1CN(Cc2nc3c(s2)CCCC3)CCN1Cc1ccsc1 (centres unmarked) — lower, -14.6%
- CC(C)N1CCN(Cc2nc3c(s2)CCCC3)CC1CCO (centres unmarked) — higher, 18.9%
